# Screening results deposited in PubChem by several laboratories.
# Compounds with a hit are over-represented: about 2.8% of the library has one in this group of screens.
# TNF death inh = blocks TNF-alpha induced death of Jurkat FADD-/- cells. AID 463075. 0.068% of 220,000 active. activation (protection from cell death), % at 10 µM. Jurkat FADD-/- TNF necroptosis rescue, ATP luminescence, 24 h; 0 = TNF only, 100 = no-TNF cells;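 active means activation, meaning protection from cell death, of at least 50% relative to plate controls; inactive means activation below 50%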;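 further: necroptosis triggered by 40 ng/mL TNF-alpha added together with compound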
# Bim-Mcl-1 = disrupts Bim peptide binding to human Mcl-1; Q07820; Bead-based flow cytometry, Bim peptide-Mcl-1 binding; inhibition, % at 10 µM; 0.1% of 190,000 active; in the data active means inhibition above about 40%;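 further: 0% = no compound tracer wells and 100% = peptide blocker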
# Target sequence (Q07820 whole entry, looked up): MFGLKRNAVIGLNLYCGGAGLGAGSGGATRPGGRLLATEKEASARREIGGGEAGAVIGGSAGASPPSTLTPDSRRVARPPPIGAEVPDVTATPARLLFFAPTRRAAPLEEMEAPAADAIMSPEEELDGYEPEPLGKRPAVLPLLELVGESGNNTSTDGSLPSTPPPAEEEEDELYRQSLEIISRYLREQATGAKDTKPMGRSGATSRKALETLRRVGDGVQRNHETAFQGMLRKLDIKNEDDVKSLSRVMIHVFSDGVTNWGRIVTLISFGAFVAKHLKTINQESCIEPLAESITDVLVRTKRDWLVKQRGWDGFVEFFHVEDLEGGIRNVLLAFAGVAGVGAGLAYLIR
# L929 necroptosis = L929 zVAD cell death inhibition | AID 1377 | L929 zVAD necroptosis rescue, ATP luminescence, 24 h; with zVAD 60 µM | 0.38% of 220,000 active | viability rescue, % at 10 µM;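 active means activation, scaled between plate controls, above about 75%, limit read from the data; inactive means activation under that limit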;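 further: 0% = zVAD with DMSO and 100% = DMSO alone without zVAD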
# Mcl1 Bid PPI = Mcl-1/Bid interaction inhibition | TR-FRET Mcl-1/Bid-Dy647 peptide binding, 1536-well | inhibition, % at 21.7 µM | 0.97% of 220,000 active | AID 1021;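 active means compounds that cut the binding signal by more than half at the single screening dose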;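 further: His-tagged Mcl-1 with europium anti-His antibody binding Bid BH3 peptide; 0% = Mcl-1 plus peptide wells and 100% = peptide-only wells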
# Calpain2 inh = calpain II (pig) inhibition; 0.37% of 220,000 active; inhibition, % at 16 µM; AID 1236; purified calpain II, fluorogenic peptide substrate, 30 min;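 active means inhibition above about 50%, limit read from the data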
# Mcl1-Noxa inh = Mcl-1/Noxa interaction inhibition; TR-FRET Mcl-1/Noxa peptide binding, 2 h; AID 1022; 1.5% of 220,000 active; Q07820; inhibition, % at 21.7 µM;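 active means compounds that cut the protein-peptide binding signal by more than 50% relative to plate controls in a single-dose test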;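 further: His-tagged Mcl-1 with rhodamine Noxa BH3 peptide and terbium anti-His antibody; 0% = Mcl-1 plus Noxa peptide wells and 100% = peptide-only wells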
# Starred values were filed as active, the others as inactive; i = inactive; x = no result given.
SMILES,TNF death inh,Bim-Mcl-1,L929 necroptosis,Mcl1 Bid PPI,Calpain2 inh,Mcl1-Noxa inh
N#Cc1cc(-c2ccccc2)nc(Oc2ccccc2)n1,-3,-5,0,83*,-12,-1
O=C(O)/C=C/C(=O)Nc1ccc2c(c1)NC(=O)CO2,1,0,0,18,8,51*
CC(C)NC(=O)NC(=O)CSc1nnc(COc2ccccc2Cl)o1,-3,0,1,-6,-16,-12
Cc1ccccc1NCC(=O)N=Nc1c(O)[nH]c2ccc([N+](=O)[O-])cc12,-2,x,0,-30,-2,53*
C#CC(CC)(CC)NC(=S)Nc1cccc(C(C)=O)c1,-4,0,1,-7,11,16
CCOc1cc(C(=O)Nc2ccc(N3CCOCC3)cc2)cc(Br)c1OC,1,0,5,-25,19,61*
CCSc1nnc(-c2ccc(Cl)cc2)c2ccccc12,26,2,0,-13,-3,-17
O=[N+]([O-])c1cccc(N=Cc2sc3ccccc3c2O)c1,-4,0,0,38,-11,59*
COc1ccccc1-c1nnc(SCC(=O)NCc2c(C)c(Cl)cc(C(C)C)c2O)o1,1,-3,0,-22,51*,-2
Oc1ccccc1-n1nc2ccc3nonc3c2n1,-1,x,-1,-8,6,-5
O=C(Nc1cccc(-c2nnc(-c3ccco3)o2)c1)c1ccccc1,1,15,7,5,79*,-5
COc1ccc(NC(=O)c2ccc(-c3ccc([N+](=O)[O-])cc3)o2)cc1,1,0,4,2,16,51*
COc1cc(NC(=O)c2ccc3c(=O)n(Cc4ccco4)c(=S)[nH]c3c2)cc(OC)c1OC,-7,-2,0,52*,11,43
O=C1C2C3C=CC(CC3)C2C(=O)N1/N=C/c1ccc(O)c(O)c1 (centres undefined),-2,-13,4,-89,-16,26
CC(=O)Nc1cccc(OCC(=O)Nc2sccc2C(N)=O)c1,-7,x,0,0,-15,52*
O=C(c1cc([N+](=O)[O-])ccc1N1CCOCC1)N1CCCCC1,0,x,x,-6,82*,2
COC(=O)c1ccccc1NC(=O)c1cc(C2CC2)on1,0,0,0,-15,-25,17
Cc1ccc(-n2cnnn2)c2cccnc12,0,8,0,57*,12,-32
COc1ccc(NC(=O)NCCCN2CCN(c3cc(C)ccc3C)CC2)cc1,4,2,3,-14,0,55*
Cc1ccc(NC(=O)c2cncc(Br)c2)cc1S(=O)(=O)N(C)C,2,-4,1,-15,5,-7
Cc1ncc(CO)c(/C=N/NC(=O)c2ccc(Br)cc2)c1O,-9,-6,2,-76,-427,-9
COc1ccc(N2C(=O)C3CCCN3C2=O)cc1 (centres undefined),-1,-2,-1,-6,7,102*
Cc1ccccc1-n1ccnc1SCC(=O)NCc1ccco1,1,0,3,-45,-56,21
CCOc1ccc(N/C(=C(/C(Cl)=C(Cl)Cl)[N+](=O)[O-])n2cncn2)cc1,-3,6,0,77*,i,38
COc1ccc(C(CC(=O)O)NC(=O)c2ccccc2[N+](=O)[O-])cc1 (centres undefined),1,-2,0,-15,-12,-2
SMILES,TNF death inh,Bim-Mcl-1,L929 necroptosis,Mcl1 Bid PPI,Calpain2 inh,Mcl1-Noxa inh
COc1ccc(S(=O)(=O)/N=C2/C=CC(=O)C(C)=C2C)cc1,-9,0,6,-59,-47,67*
C=CCn1c(SCC(=O)NNC(=O)Nc2ccc(C)cc2)nnc1-c1ccccc1,1,x,1,-5,-4,2
COc1cc2c(cc1OC)C(C(=O)N1CCCCC1)C(c1ccccc1F)N(C)C2=O (centres undefined),-1,-2,0,-4,-11,21
COc1cc(N2CCCC2)c(OC)cc1/C=C(/C#N)c1ccc(Br)cc1,0,x,0,-12,16,11
CCc1cccc(C)c1NC(=O)CO/N=C(\N)CC(=O)NC1CCCCC1,-1,-1,2,-17,-2,4
Cn1/c(=N/NC(=O)c2ccccc2F)sc2ccccc21,1,0,0,-13,27,5
O=C(O)c1ccc(-n2c(-c3cc(-c4ccco4)[nH]n3)n[nH]c2=S)cc1,-1,-2,0,-78,1,46
CCOCCCNc1ccc(N2C(=O)C3CCCCC3C2=O)cc1[N+](=O)[O-] (centres undefined),1,-3,2,-3,59*,16
CC(=O)Nc1ccc(S(=O)(=O)N2c3ccccc3NC(=O)CC2C)c(Cl)c1 (centres undefined),3,x,0,-20,-15,-15
CCOC(=O)CSc1nnc(-c2cccc(Cl)c2)n1CC,-2,45*,0,-27,-1,-9
CCOC(=O)c1sc(N2N=C(C)C(N=Nc3cccc(C)c3)C2=O)nc1C (centres undefined),0,x,0,86*,-61,35
CCC(=O)N1CCc2cc(S(=O)(=O)NC(C(=O)NC3CCCc4ccccc43)C(C)C)ccc21 (centres undefined),-5,-3,x,7,-36,-7
CCOC(=O)CSc1nn(C)c(=S)s1,1,1,0,57*,-21,-7
NNc1cc([N+](=O)[O-])cc2c1C(=O)N(Cc1ccccc1)S2=O (centres undefined),-1,-5,1,-55,-29,58*
COc1ccccc1/C=C1/SC(=O)N(CCC(=O)Nc2ccc(S(=O)(=O)Nc3nccs3)cc2)C1=O,2,-4,1,-135,-25,78*
CCCOc1ccc(-c2c(C(=O)N/N=C/c3ccc(OC)cc3)nnn2-c2nonc2N)cc1,0,55*,1,-27,-231,12
CCCN(CCC)C(=O)C[n+]1cccc(/C=N/O)c1,1,-3,1,2,-2,9
CN(c1ccc(O)cc1)c1nc(-c2cccs2)cs1,-2,0,-1,-32,15,2
COc1ccc(NC(=O)CSc2ccc3c4c(cccc24)C(=O)c2ccccc2-3)cc1,-5,-2,0,45,-57,18
COc1cc2c(cc1OC)CN(CC(=O)Nc1ccc(C#N)cc1)CC2,1,5,0,98*,-35,6
O=C(CCn1c(=S)oc2ccccc21)NC1CCCCCCC1,4,x,0,-43,-16,-14
CCOc1ccc(NC(=O)CSc2nnc(CCNC(=O)c3ccc(OC)cc3)n2C)cc1,1,2,0,-11,-6,0
COc1cc(/C=N/NC(=O)C(Cc2c[nH]c3ccccc23)NC(=O)OCc2ccccc2)cc([N+](=O)[O-])c1O (centres undefined),1,-2,0,-64,-56,81*
